{"source": "the supplement of paper PMC10720658", "note": "± gives the standard deviation of the averaged measurements."}
{"test_system": "AEK1 (Tb927.3.2440)", "assay": "percent reduction in TR-FRET probe signal relative to DMSO control; higher = stronger displacement of ATP-site probe (binding)", "conditions": "1 µM; incubation time 1 h", "units": {"percent reduction in TR-FRET probe signal": "%"}}
{"molecule": "O=C(NCCO)c1cccc(-c2cc(Nc3ccc(OC(F)(F)F)cc3)ncn2)c1", "percent reduction in TR-FRET probe signal": "13.3 ± 16"}
{"molecule": "Cc1cc(Nc2cc(N3CCN(C)CC3)nc(Sc3ccc(NC(=O)C4CC4)cc3)n2)n[nH]1", "note": "[VX-680 (Tozasertib, MK-0457)]", "percent reduction in TR-FRET probe signal": "10.3 ± 20"}
{"molecule": "CN1CCC(CNc2ccc3ncc(-c4cccc(OC(F)(F)F)c4)n3n2)CC1", "note": "[SGI-1776 free base]", "percent reduction in TR-FRET probe signal": "30 ± 15"}
{"molecule": "CO[C@H]1C[C@@H]2CC[C@@H](C)[C@@](O)(O2)C(=O)C(=O)N2CCCC[C@H]2C(=O)O[C@H]([C@H](C)C[C@@H]2CC[C@@H](OC(=O)C(C)(CO)CO)[C@H](OC)C2)CC(=O)[C@H](C)/C=C(\\C)[C@@H](O)[C@@H](OC)C(=O)[C@H](C)C[C@H](C)/C=C/C=C/C=C/1C", "percent reduction in TR-FRET probe signal": "2.13 ± 12"}
{"molecule": "O=C(Nc1cccnc1)c1cc(-c2ccnc(F)c2)ccc1OCc1ccccc1", "percent reduction in TR-FRET probe signal": "-0.16 ± 3.2"}
{"molecule": "Cc1c(NC(=O)c2ccc(C(C)(C)C)cc2)cccc1-c1cn(C)c(=O)c(Nc2ccc(C(=O)N3CCOCC3)cc2)n1", "percent reduction in TR-FRET probe signal": "-8 ± 7.8"}
{"molecule": "CC(C)(O)CNc1ncc(-c2ccnc(Nc3ccnc(Cl)c3)n2)c(CC2CC2)n1", "percent reduction in TR-FRET probe signal": "4.25 ± 12"}
{"molecule": "CCc1cccc(CC)c1NC(=O)N1Cc2[nH]nc(NC(=O)c3ccc(N4CCN(C)CC4)cc3)c2C1", "percent reduction in TR-FRET probe signal": "29.3 ± 8.1"}
{"molecule": "N#C/C(=C\\c1ccc(O)c(O)c1)C(=O)NCc1ccccc1", "note": "[AG-490 (Tyrphostin B42)]", "percent reduction in TR-FRET probe signal": "-5.12 ± 12"}
{"molecule": "Cc1cn(-c2cc(NC(=O)c3ccc(C)c(Nc4nccc(-c5cccnc5)n4)c3)cc(C(F)(F)F)c2)cn1", "note": "[Nilotinib (AMN-107)]", "percent reduction in TR-FRET probe signal": "17.5 ± 28"}
{"molecule": "O=C(NOC[C@H](O)CO)c1ccc(F)c(F)c1Nc1ccc(I)cc1F", "percent reduction in TR-FRET probe signal": "-3.89 ± 11"}
{"molecule": "CC[C@H](CO)Nc1nc(NCc2ccccc2)c2ncn(C(C)C)c2n1", "note": "[Roscovitine (Seliciclib,CYC202)]", "percent reduction in TR-FRET probe signal": "-4.47 ± 5.4"}
{"molecule": "CC1(COc2ccc3c(c2)ncn3-c2ccc3cccc(N4CCC(N)CC4)c3n2)COC1", "percent reduction in TR-FRET probe signal": "18.8 ± 11"}
{"molecule": "CC(C)(C)NS(=O)(=O)c1cncc(-c2cc(F)c3nc(N)nn3c2)c1", "percent reduction in TR-FRET probe signal": "-7.77 ± 4.5"}
{"molecule": "Cc1cc([C@@H](C)Nc2ccccc2C(=O)O)c2nc(N3CCOCC3)cc(=O)n2c1", "percent reduction in TR-FRET probe signal": "-5.32 ± 14"}
{"molecule": "c1cncc(CN2CCC(n3ncc4c(N5CCOCC5)nc(-c5ccc6[nH]ccc6c5)nc43)CC2)c1", "percent reduction in TR-FRET probe signal": "6.62 ± 13"}
{"molecule": "CN(C)CCCn1cc(C2=C(c3c[nH]c4ccccc34)C(=O)NC2=O)c2ccccc21", "percent reduction in TR-FRET probe signal": "8.74 ± 7.2"}
{"molecule": "Cl.Cl.NC1(c2ccc(-c3nc4ccn5c(=O)[nH]nc5c4cc3-c3ccccc3)cc2)CCC1", "percent reduction in TR-FRET probe signal": "-1.31 ± 6.8"}
{"molecule": "COc1cc(OC)c(/C=C/S(=O)(=O)Cc2ccc(OC)c(NCC(=O)[O-])c2)c(OC)c1.[Na+]", "percent reduction in TR-FRET probe signal": "-3.78 ± 11"}
{"molecule": "NCC(=O)Nc1ccc(-n2nc(C(F)(F)F)cc2-c2ccc3c(ccc4ccccc43)c2)cc1", "percent reduction in TR-FRET probe signal": "-2.82 ± 7.5"}
{"molecule": "C[C@H](Nc1ncnc2nc[nH]c12)c1cc2cccc(Cl)c2c(=O)n1-c1ccccc1", "percent reduction in TR-FRET probe signal": "-9.85 ± 5.9"}
{"molecule": "Nc1ccc(C(=O)Nc2cccc(-c3nc(N4CCOCC4)c4oc5ncccc5c4n3)c2)cn1", "percent reduction in TR-FRET probe signal": "-7.4 ± 3"}
{"molecule": "NC(=O)Nc1sc(-c2ccc(F)cc2)cc1C(N)=O", "percent reduction in TR-FRET probe signal": "10.6 ± 8.8"}
{"molecule": "Cc1cc(Nc2ncc(Cl)c(Nc3ccccc3S(=O)(=O)C(C)C)n2)c(OC(C)C)cc1C1CCNCC1", "percent reduction in TR-FRET probe signal": "-7.62 ± 8.9"}
{"molecule": "Cc1nc(Nc2cnn(C3CCNCC3)c2)nc2c1N(C)C(=O)c1cc3ccccc3cc1N2C", "percent reduction in TR-FRET probe signal": "-10.5 ± 7.1"}
{"molecule": "CCn1c(N)c(C(=O)NC)c(=O)c2ccc(C#C[C@@](C)(O)COC)nc21", "percent reduction in TR-FRET probe signal": "10.3 ± 4.8"}
{"molecule": "CN(c1ncccc1CNc1nc(Nc2ccc3c(c2)CC(=O)N3)ncc1C(F)(F)F)S(C)(=O)=O.O=S(=O)(O)c1ccccc1", "percent reduction in TR-FRET probe signal": "37.1 ± 14"}
{"molecule": "CNc1nc(-c2ccc3c(N)n[nH]c3c2)cc(N2C[C@@H](C(=O)NC3CCCCC3)CC[C@H]2C)n1", "percent reduction in TR-FRET probe signal": "14.7 ± 20"}
{"molecule": "CCN1CCN(Cc2ccc(C(=O)Nc3ccc(C)c(Oc4ccc5c(c4)CC(=O)N5)c3)cc2C(F)(F)F)CC1", "percent reduction in TR-FRET probe signal": "-7.33 ± 8.7"}
{"molecule": "NC(=O)Nc1cc(-c2cccc(F)c2)sc1C(=O)N[C@H]1CCCNC1", "percent reduction in TR-FRET probe signal": "48.5 ± 24"}
{"molecule": "Cc1nc(NC(=O)N2CCC[C@H]2C(N)=O)sc1-c1ccnc(C(C)(C)C(F)(F)F)c1", "percent reduction in TR-FRET probe signal": "0.68 ± 7.1"}
{"molecule": "FC(F)(F)c1ccc(/C=C/c2nc(COc3ccc(CCCCn4ccnn4)cc3)co2)cc1", "note": "[Mubritinib (TAK 165)]", "percent reduction in TR-FRET probe signal": "0.627 ± 0.93"}
{"molecule": "COc1cc(C(=O)NC2CCN(C)CC2)ccc1Nc1ncc2c(n1)N(C1CCCC1)CC(F)(F)C(=O)N2C", "percent reduction in TR-FRET probe signal": "-5 ± 7"}
{"molecule": "CC(C)(CCCCCC(O)CCCCCC(C)(C)C(=O)O)C(=O)O", "percent reduction in TR-FRET probe signal": "0.88 ± 3.4"}
{"molecule": "CCO.N#CC(=C(\\N)Sc1ccccc1N)/C(C#N)=C(/N)Sc1ccccc1N", "percent reduction in TR-FRET probe signal": "0.443 ± 7.1"}
{"molecule": "CN1CC[C@H](c2c(O)cc(O)c3c(=O)cc(-c4ccccc4Cl)oc23)[C@H](O)C1.Cl", "note": "[Flavopiridol HCl]", "percent reduction in TR-FRET probe signal": "-6.15 ± 9.4"}
{"molecule": "Cc1cc(CS(=O)(=O)c2ccccc2)cc(OCc2ccc(CN3CCC[C@@H]3CO)cc2)c1", "percent reduction in TR-FRET probe signal": "-6.92 ± 5.9"}
{"molecule": "N#Cc1c(O)c2c(-c3ccc(-c4ccccc4O)cc3)csc2[nH]c1=O", "percent reduction in TR-FRET probe signal": "-7.05 ± 2.1"}
